High-throughput results deposited in PubChem BioAssay by National Center for Advancing Translational Sciences (NCATS).
The list is not random: actives were taken first. Their share in the collection is about 11%.
HPGD block: inhibitors of human 15-hydroxyprostaglandin dehydrogenase (HPGD); 150,000 compounds, 4.3% hits; P15428; purified HPGD, NADH fluorescence kinetic, PGE2 substrate; Potency, µM, for inactives: at the highest dose activity change, negative = inhibition, usual class: inhibitors; also: potency is read from the fitted curve at half-maximal effect
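20 nM HPGD preincubated 15 min at room temperature with compound in 50 mM Tris-HCl pH 8, 0.01% Tween 20. Started with 1 mM NAD+ and 30 uM prostaglandin E2; NADH fluorescence (360/450 nm) read 5 times over 30-s intervals, last minus first.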
ALDH1A1 block: inhibitors of human aldehyde dehydrogenase 1A1; 220,000 compounds, 7.3% hits; Potency, µM (top dose mostly 75.3 µM), without a hit: at the highest dose activity, negative = inhibition, most hits filed as inhibitors; AID 1030; Purified ALDH1A1, NADH fluorescence, propionaldehyde substrate; P00352;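 also: potency is read from the fitted curve at half-maximal effect; plate controls were no enzyme wells and a reference inhibitor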
Target sequence (P00352 whole entry, looked up): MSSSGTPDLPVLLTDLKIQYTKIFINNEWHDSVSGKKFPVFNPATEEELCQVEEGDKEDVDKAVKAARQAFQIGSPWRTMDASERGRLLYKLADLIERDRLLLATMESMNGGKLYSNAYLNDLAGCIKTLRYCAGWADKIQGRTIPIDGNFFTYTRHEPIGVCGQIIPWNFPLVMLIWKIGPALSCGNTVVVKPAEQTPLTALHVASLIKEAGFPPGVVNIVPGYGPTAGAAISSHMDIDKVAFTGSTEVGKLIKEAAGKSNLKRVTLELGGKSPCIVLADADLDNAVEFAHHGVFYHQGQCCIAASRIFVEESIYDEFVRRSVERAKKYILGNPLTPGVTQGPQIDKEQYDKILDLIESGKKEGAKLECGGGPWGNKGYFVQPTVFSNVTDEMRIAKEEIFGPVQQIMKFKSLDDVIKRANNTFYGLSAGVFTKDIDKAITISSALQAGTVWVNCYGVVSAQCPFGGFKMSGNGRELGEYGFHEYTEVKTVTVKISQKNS
PNC assembly inh: blocks assembly of the perinucleolar compartment. activity change (PNC), negative = inhibition, % at 10 µM. 140,000 compounds, 3.1% hits. PC3M PTB-GFP, PNC prevalence imaging, 16 h; stronger effect = lower value. AID 2417;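 active = readout at or below -70, meaning at least 70% loss of cells showing the perinucleolar compartment, a nuclear body marking cancer cells; inconclusive = readout between -30 and a set limit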;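 also: plate controls were DMSO wells for no effect and camptothecin positive control wells for full effect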
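PC3M cells stably expressing PTB-GFP, 750–1000 cells/well, treated 16 h at 37 °C with compound (23 nl of library stock), in duplicate. After paraformaldehyde fixation and Hoechst stain, imaged at 20x; PNC prevalence scored by image analysis.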
JMJD2E inh: blocks human JMJD2E demethylase activity. B2RXH2. Potency, µM (series often up to 57.1 µM), inactives show top-dose activity change, negative = inhibition, most hits filed as inhibitors. AID 2147. JMJD2E catalytic domain, FDH-coupled NADH fluorescence (FDH is formaldehyde dehydrogenase). 230,000 compounds, 1.6% hits;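 also: potency is read from the fitted curve at half-maximal effect; 0% = wells with enzyme and -100% = buffer wells without enzyme; nearly all actives have a fitted effect of over 50% in size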
Active calls of the source: *; [ ] = another dose, or the depositor's remark. Unless noted, calls follow the shape of the dose curve; as a rule, active = well fitted inhibition curve with a large enough effect (not every such curve was filed as active); inconclusive = small, poorly fitted or top-dose-only effect, or another doubt; inactive = no such curve, though single readings can be large or run the other way. Unless noted, % is scaled to controls: 0 for no effect and ±100 for the full control effect.

`Cn1c(CNC(=O)c2ccccc2F)nnc1SCc1ccc(Cl)cc1` gave ALDH1A1 block -7.9% and JMJD2E inh -7.7%.
For CSc1ncc(Cl)c(C(=O)C(C#N)c2nc3c(C)cc(C)cc3c(=O)[nH]2)n1 (centres undefined) the results were HPGD block 25.1µM*, ALDH1A1 block -10.3%, PNC assembly inh -94.6* and JMJD2E inh inconclusive.
Screening COc1cc(NC(=O)c2cccc(C)c2)c(OC)cc1NC(=O)CN1CCCCC1 returned ALDH1A1 block inconclusive and JMJD2E inh -17.5%.
Screening COc1ccc(-n2c(=S)[nH]c3cc(C(=O)NCCCN4CCOCC4)ccc3c2=O)c(OC)c1 returned ALDH1A1 block 8.9% and JMJD2E inh 2.1%.
Screening C/C(CCC(C)C)=N\NC(=S)Nc1cc(S(=O)(=O)N2CCOCC2)ccc1N1CCOCC1 returned ALDH1A1 block -10.6% and JMJD2E inh 9.2%.
Screening COc1ccc(/C=N/NC(=O)COc2ccccc2-c2ccccc2)cc1 returned HPGD block -23.2%, ALDH1A1 block -6.7%, PNC assembly inh -114.6* and JMJD2E inh -11.8%.
For C=CCn1c2ccccc2c2nnc(SCCCn3c(=O)[nH]c4ccccc43)nc21 the results were HPGD block 14.1µM*, ALDH1A1 block -7.2%, PNC assembly inh 3.4 and JMJD2E inh -4.6%.
N#C/C(=C(/O)CCl)c1nnc2n1CCCCC2 was read as ALDH1A1 block inconclusive and JMJD2E inh -4.3%.
O=Nc1c(O)[nH]c2ccc(F)cc12 was read as ALDH1A1 block -2.7% and JMJD2E inh 3.4%.
For O=C(NCc1ccco1)c1ccc2c(c1)C(=O)c1ccccc1-2 the results were HPGD block 15.8µM*, ALDH1A1 block 28.2µM*, PNC assembly inh inconclusive and JMJD2E inh 0.1%.
`CC(=O)N/C(=C/c1ccc(OS(=O)(=O)c2ccc(C)cc2)cc1)C(=O)NCCCO` gave ALDH1A1 block 2.24µM* and JMJD2E inh 1.2%.
`CCC(=O)N(Cc1cc(=O)[nH]c2ccccc12)c1ccccc1C` gave ALDH1A1 block -8.4% and JMJD2E inh -2.5%.
Screening Cn1c(CCNC(=O)c2ccco2)nc2cc(NC(=O)c3ccco3)ccc21 returned HPGD block -16.4%, ALDH1A1 block inconclusive, PNC assembly inh -6.2 and JMJD2E inh -4.0%.
CC(C)(C)c1ccc(NC(=O)COC(=O)C2(C)CC2(Cl)Cl)cc1 (centres undefined) was read as ALDH1A1 block -5.2% and JMJD2E inh 2.4%.
Screening CN1CCN(C(=O)c2ccc3c(c2)S(=O)(=O)c2ccccc2C3=O)CC1 returned ALDH1A1 block -7.9% and JMJD2E inh -11.0%.
`Cn1c(=O)c2c(nc(CN3CCC(C(N)=O)CC3)n2Cc2c(Cl)cccc2Cl)n(C)c1=O` gave HPGD block -2.1%, ALDH1A1 block 14.1µM*, PNC assembly inh inconclusive and JMJD2E inh -4.5%.
`Cc1ccc(NS(=O)(=O)c2ccc(Cl)s2)cc1S(=O)(=O)N(C)C` gave HPGD block 1.8%, ALDH1A1 block 3.16µM*, PNC assembly inh -6.5 and JMJD2E inh -6.7%.
`Cc1cc(C)c(C)c(S(=O)(=O)NCCC(=O)O)c1C` gave HPGD block -1.4% and ALDH1A1 block 11.1%.
CCCCN(CCCC)C(=O)/C=C/c1cccc([N+](=O)[O-])c1 was read as HPGD block -17.3%, ALDH1A1 block 4.47µM*, PNC assembly inh 17.8 and JMJD2E inh 2.9%.
Screening Cc1cc(-n2c(C)cc(C(=O)CN3C(=O)NC4(CCCC4)C3=O)c2C)no1 returned HPGD block 0.1%, ALDH1A1 block 3.0%, PNC assembly inh -116.9* and JMJD2E inh 2.7%.
For COc1ccc(NC(=O)CNc2ccc(C#N)cc2)cc1 the results were ALDH1A1 block 22.4µM* and JMJD2E inh -11.3%.
Screening Cc1ccc(S(=O)(=O)NC(C)(C)CSc2ncccn2)cc1 returned ALDH1A1 block 17.8µM* and JMJD2E inh -2.9%.
O=[N+]([O-])c1ccc(N2CCCC2)cc1N1CCCC1 was read as HPGD block -15.2%, ALDH1A1 block 14.1µM*, PNC assembly inh -27.4 and JMJD2E inh -1.3%.
COc1cccc(CN(C)C(=O)c2csc3c2CCCC3)c1OC was read as ALDH1A1 block -6.1% and JMJD2E inh -1.6%.
